According to PubChem BioAssay (NCI):
Compounds without any hit were thinned out: in the full panel of roughly 83,000, 20% have a hit.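 Assay: single dose, 48 h. Readout: percent growth (0 = no net growth; negative = cell death). Active: <10.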 Active and inactive are the calls of the source.

How the values were obtained:
Test in all cases: NCI-60 one-dose screen, 48 h (100 = growth as untreated, 0 = no growth, -100 = all killed)
Settings in all cases: 10 µM unless noted
T-47D breast = system: T-47D breast
BT-549 breast = system: BT-549 breast
MDA-MB-435 melanoma = system: MDA-MB-435 melanoma
SW-620 colon = system: SW-620 colon
MCF7 breast = system: MCF7 breast
HCT-116 colon = system: HCT-116 colon
HCC-2998 colon = system: HCC-2998 colon
KM12 colon = system: KM12 colon

Measured: growth

COc1cc(/C=C/c2cc(O)c(C(C)=O)c(O)c2)cc2c1O[C@]1(C)CC[C@@H](O)C(C)(C)[C@H]1C2
inactive: T-47D breast 49% | BT-549 breast 22.1% | MDA-MB-435 melanoma 73% | SW-620 colon 69.3% | MCF7 breast 45.3% | HCT-116 colon 45.2% | HCC-2998 colon 75.1% | KM12 colon 53.9%

CCCCC/C=C/C(C)=C/C1CC(C)C/C=C/CCC(O)C(OC(N)=O)CCC(C)CC(O)C(C)C(=O)O1 (stereo not given)
inactive: T-47D breast 91.6% | BT-549 breast 120% | MDA-MB-435 melanoma 50.6% | SW-620 colon 103% | MCF7 breast 86.5% | HCT-116 colon 94.1% | HCC-2998 colon 52.3% | KM12 colon 102%

CCCCCCOc1ccc(/C=N/Nc2cc(C)nc3ccc(Cl)cc23)cc1
active: MDA-MB-435 melanoma -75.9% | SW-620 colon -83.3% | MCF7 breast -66.6% | HCT-116 colon -58.9% | HCC-2998 colon -81.9% | KM12 colon -68.2%
inactive: T-47D breast 34.5% | BT-549 breast 109%

COc1cc(C=O)ccc1OC1OC(COC(C)=O)C(OC(C)=O)C(OC(C)=O)C1OC(C)=O (stereo not given)
inactive: T-47D breast 92.4% | BT-549 breast 102% | MDA-MB-435 melanoma 107% | SW-620 colon 99.7% | MCF7 breast 97.3% | HCT-116 colon 100% | HCC-2998 colon 108% | KM12 colon 103%

COc1ccc(CCn2cncc2-c2c[nH]c3ccccc23)cc1
inactive: T-47D breast 80.2% | BT-549 breast 90% | MDA-MB-435 melanoma 100% | SW-620 colon 87.9% | MCF7 breast 78.7% | HCT-116 colon 80.5% | HCC-2998 colon 91.8% | KM12 colon 97.8%

Cc1ccc(C(=O)/C(=C/c2ccc([N+](=O)[O-])cc2)SCc2ccc(Cl)cc2)cc1
active: SW-620 colon -52.1% | HCT-116 colon -59.9%
inactive: T-47D breast 65.2% | BT-549 breast 88.9% | MDA-MB-435 melanoma 78.1% | MCF7 breast 12.8% | HCC-2998 colon 78.6% | KM12 colon 44.8%

COc1cc(-c2csc(NC(=O)c3cc(F)cc(C(F)(F)F)c3)n2)cc(OC)c1OC
inactive: T-47D breast 19.3% | BT-549 breast 41.2% | SW-620 colon 32.4% | MCF7 breast 20.9% | HCT-116 colon 16.5% | HCC-2998 colon 72.2% | KM12 colon 26.6%
active: MDA-MB-435 melanoma -16.2%

CCc1c2c(nc3ccc(OCc4ccc(B(O)O)cc4)cc13)-c1cc3c(c(=O)n1C2)COC(=O)[C@]3(O)CC
active: T-47D breast -1.27% | BT-549 breast -3.67% | MDA-MB-435 melanoma 6.63% | MCF7 breast 1.65% | HCT-116 colon 4.57% | KM12 colon 1.86%
inactive: SW-620 colon 13.8% | HCC-2998 colon 19.2%

C=CCn1c(-c2ccc(-c3nc4ccc(C)cc4[nH]3)cc2)n[nH]c1=S
inactive: T-47D breast 97.5% | BT-549 breast 100% | MDA-MB-435 melanoma 98.1% | SW-620 colon 112% | MCF7 breast 82.8% | HCT-116 colon 106% | HCC-2998 colon 108% | KM12 colon 105%

C=C1C(=O)O[C@H]2[C@H]1CC/C(COC(=O)NCc1c[nH]c3ccc(Br)cc13)=C\CC[C@@]1(C)O[C@@H]21
inactive: MCF7 breast 16.6% | HCC-2998 colon 53.3% | KM12 colon 19.5%
active: T-47D breast -68% | BT-549 breast -52.3% | MDA-MB-435 melanoma -56.5% | SW-620 colon -71.3% | HCT-116 colon -83.1%

NC(=O)Nc1ccc(-n2cnc3cc(-c4ccc(O)cc4)ccc32)cc1
inactive: T-47D breast 59.7% | BT-549 breast 88.2% | MDA-MB-435 melanoma 96.8% | SW-620 colon 114% | MCF7 breast 93.7% | HCT-116 colon 91.8% | HCC-2998 colon 110% | KM12 colon 21.8%

CCCOC(=O)N[C@H]1CCc2cc(OC)c(OC)c(OC)c2-c2ccc(SC)c(=O)cc21
active: MDA-MB-435 melanoma -40.4% | HCT-116 colon 7.65% | KM12 colon -11.3%
inactive: T-47D breast 39.3% | BT-549 breast 10.2% | SW-620 colon 18.4% | MCF7 breast 15.6% | HCC-2998 colon 23%

O=C(Cn1c[n+](CC(=O)c2ccc([N+](=O)[O-])cc2)c2ccccc21)Nc1cccc2cccnc12
inactive: T-47D breast 33.9% | BT-549 breast 35.9% | MDA-MB-435 melanoma 60% | SW-620 colon 54.8% | MCF7 breast 31.4% | HCT-116 colon 37.2% | HCC-2998 colon 50.4% | KM12 colon 78.4%

CCOC(=O)[C@@H](C)C[C@H](Cc1ccccc1)NC(=O)c1csc([C@@H](C[C@H](C(C)C)N(C)C(=O)[C@@H](NC(=O)[C@H]2C[C@H](O[Si](C)(C)C(C)(C)C)CCN2C)C(C)C)OC(C)=O)n1
active: BT-549 breast -29.6% [9.25 µM] | MDA-MB-435 melanoma -57.5% [9.25 µM] | HCT-116 colon -25.9% [9.25 µM] | HCC-2998 colon -1.53% [9.25 µM] | KM12 colon 2.03% [9.25 µM]
inactive: T-47D breast 37% [9.25 µM] | SW-620 colon 11.8% [9.25 µM] | MCF7 breast 13% [9.25 µM]

CCOc1ccc(Nc2nc(-c3ccc4c(c3)NC(=O)CO4)cs2)cc1
inactive: T-47D breast 24.6% | BT-549 breast 47% | MDA-MB-435 melanoma 30.7% | SW-620 colon 82.5% | MCF7 breast 38.1% | HCT-116 colon 40.7% | HCC-2998 colon 86% | KM12 colon 67.9%

C=C1C(=O)O[C@H]2[C@H]1CC/C(COC(=O)NCCc1c[nH]c3ccc(OC)cc13)=C\CC[C@@]1(C)O[C@@H]21
inactive: MDA-MB-435 melanoma 14.7% | MCF7 breast 26.9% | HCC-2998 colon 75.1% | KM12 colon 63.1%
active: T-47D breast -35.3% | BT-549 breast -22.1% | SW-620 colon -56.2% | HCT-116 colon -82.5%

CCCCCN1C=C/C(=C\C(=O)N(C)c2ccc(OC(F)(F)F)cc2)c2ccccc21
inactive: T-47D breast 88.3% | BT-549 breast 109% | MDA-MB-435 melanoma 105% | SW-620 colon 98.1% | MCF7 breast 88.7% | HCT-116 colon 74.3% | HCC-2998 colon 106% | KM12 colon 102%

CCCCCCCCO/N=C\c1c2c(O)c3c(O)c(C)c4c(c3c1O)C(=O)C(C)(O/C=C\C(OC)C(C)C(OC(C)=O)C(C)C(O)C(C)C(O)C(C)/C=C\C=C(\C)C(=O)N2)O4 (stereo not given)
inactive: T-47D breast 30.5% | BT-549 breast 45.9% | MDA-MB-435 melanoma 13.5% | SW-620 colon 15.1% | MCF7 breast 21.7% | HCT-116 colon 11.6% | HCC-2998 colon 14.7% | KM12 colon 17.1%

Cc1nn(-c2ccccc2)c(Cl)c1/C=N\N=c1/sc2ccccc2n1C
inactive: T-47D breast 93.7% | BT-549 breast 92.8% | MDA-MB-435 melanoma 102% | SW-620 colon 101% | MCF7 breast 97% | HCT-116 colon 84.5% | HCC-2998 colon 101% | KM12 colon 106%

COc1cc(C2C3=C(COC3=O)N(CCO)c3cc4c(cc32)OCO4)cc(OC)c1OC (stereo not given)
inactive: T-47D breast 36.7% | BT-549 breast 10.6% | SW-620 colon 18.8%
active: MDA-MB-435 melanoma -2.88% | MCF7 breast -6.88% | HCT-116 colon 4.34% | HCC-2998 colon -13% | KM12 colon 5.43%

COc1ccc(C(=O)/C=C/c2cc3ccccc3n3nnnc23)cc1
inactive: T-47D breast 92.1% | BT-549 breast 99.2% | MDA-MB-435 melanoma 103% | SW-620 colon 113% | MCF7 breast 94.7% | HCT-116 colon 106% | HCC-2998 colon 111% | KM12 colon 109%

N#Cc1c(-c2ccccc2)nc2c(c(-c3ccccc3)nn2-c2ccccc2)c1-c1ccc(O)cc1
inactive: T-47D breast 35.3% | BT-549 breast 59.7% | MDA-MB-435 melanoma 51.5% | SW-620 colon 16.5% | MCF7 breast 14.8% | HCT-116 colon 34.8% | HCC-2998 colon 72% | KM12 colon 47.1%

O=C1NN(C(=O)c2ccccc2)C(c2ccc(Cl)c(Cl)c2)=C/C1=C\c1ccc([N+](=O)[O-])cc1
inactive: T-47D breast 76.7% | BT-549 breast 52.4% | MDA-MB-435 melanoma 86.5% | SW-620 colon 42.9% | MCF7 breast 83.6% | HCT-116 colon 90.7% | HCC-2998 colon 44.6% | KM12 colon 51.7%

C#CCNC(=O)[C@H](Cc1ccccc1)NC(=O)[C@]12CC[C@@H](C(=C)C)[C@@H]1[C@H]1CC[C@@H]3[C@@]4(C)CCC(=O)C(C)(C)[C@@H]4CC[C@@]3(C)[C@]1(C)CC2
inactive: T-47D breast 49.8% | BT-549 breast 104% | MDA-MB-435 melanoma 85% | SW-620 colon 64.8% | MCF7 breast 56% | HCT-116 colon 35.3% | HCC-2998 colon 80.8% | KM12 colon 61.5%

O=C(/C(=C/c1ccc([N+](=O)[O-])cc1)SCc1ccc(F)cc1)c1ccc(F)cc1
inactive: T-47D breast 79.8% | BT-549 breast 98.2% | MDA-MB-435 melanoma 85% | HCC-2998 colon 88.4% | KM12 colon 59.8%
active: SW-620 colon -27.5% | MCF7 breast 9.8% | HCT-116 colon -25.2%

COc1ccc(/C=C2\COc3ccc(-c4ccccc4)cc3C2=O)c(OC)c1
inactive: T-47D breast 68.1% | BT-549 breast 91.2% | MDA-MB-435 melanoma 119% | SW-620 colon 92.9% | MCF7 breast 76.9% | HCT-116 colon 75.7% | HCC-2998 colon 75.4% | KM12 colon 97.7%

CCOC(=O)[C@@H]1CCCN(S(=O)(=O)c2ccc(S(=O)(=O)N(CC)CC)c(F)c2)C1
inactive: T-47D breast 53.3% | BT-549 breast 58.5% | MDA-MB-435 melanoma 75.6% | SW-620 colon 86.6% | MCF7 breast 61.8% | HCT-116 colon 42% | HCC-2998 colon 92.5% | KM12 colon 81.9%

Nc1n[nH]c2cccc(C#Cc3cccc(C(=O)Nc4cccc(C(F)(F)F)c4)c3)c12
inactive: T-47D breast 46.9% | BT-549 breast 84.9% | MDA-MB-435 melanoma 52.5% | SW-620 colon 55.9% | MCF7 breast 71.6% | HCT-116 colon 27.5% | HCC-2998 colon 62% | KM12 colon 46.7%

CC(Oc1ccc(C(=O)O)cc1C(F)(F)F)c1ccc(Oc2ccccc2)cn1 (stereo not given)
inactive: T-47D breast 100% | BT-549 breast 89.1% | MDA-MB-435 melanoma 77.4% | SW-620 colon 103% | MCF7 breast 89.5% | HCT-116 colon 103% | HCC-2998 colon 108% | KM12 colon 92.2%

Cc1cc(Cl)nc(N(CCNc2ccnc3cc(Cl)ccc23)Cc2ccccn2)n1
inactive: BT-549 breast 75.4% | MDA-MB-435 melanoma 61.7% | SW-620 colon 56.6% | MCF7 breast 53.6% | HCT-116 colon 17.3% | HCC-2998 colon 85.7% | KM12 colon 64.1%
active: T-47D breast -19.6%
